# Laboratory results as given in paper PMC7862700, “An all-to-all approach to the identification of sequence-specific readers for epigenetic DNA modifications on cytosine”.
# What was measured:
# Assay in all cases: DAPPL (digital affinity profiling via proximity ligation, sequencing); 10 mM Tris-HCl pH 7.5, 50 mM NaCl, 1 mM DTT, 4% glycerol, room temperature, 30 min; GST-TFs on glutathione beads, 16-mer random dsDNA library, 0.1% formaldehyde crosslink after washing; high values mean tight binding
# Conditions in all cases: protein: recombinant; tags: N-terminal GST; dsDNA, one strand shown
# [1] = target: T1, FLI1 (Homo sapiens, UniProt Q01543 1-452)
# T1 sequence: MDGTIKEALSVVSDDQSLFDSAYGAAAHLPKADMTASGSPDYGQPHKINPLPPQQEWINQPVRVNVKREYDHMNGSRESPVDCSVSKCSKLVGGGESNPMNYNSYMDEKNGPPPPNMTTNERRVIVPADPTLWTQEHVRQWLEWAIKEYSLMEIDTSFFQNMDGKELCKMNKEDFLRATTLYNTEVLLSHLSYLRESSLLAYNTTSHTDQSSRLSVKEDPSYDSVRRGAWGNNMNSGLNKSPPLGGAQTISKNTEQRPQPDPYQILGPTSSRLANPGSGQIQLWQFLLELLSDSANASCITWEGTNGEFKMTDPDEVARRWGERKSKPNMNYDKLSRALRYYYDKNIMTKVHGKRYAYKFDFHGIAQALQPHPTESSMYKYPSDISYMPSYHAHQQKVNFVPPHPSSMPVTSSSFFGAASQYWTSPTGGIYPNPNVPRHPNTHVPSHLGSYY
# In short: (§1)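 After expression in yeast as GST fusions, human transcription factors were bound to glutathione beads, DNA-barcoded and mixed with a tag-only sample. The pools were incubated with 200 nmole of a 16-mer random double-stranded DNA library in Tris/NaCl/DTT/glycerol buffer (30 min, room temperature), washed and crosslinked with 0.1% formaldehyde. Proximity ligation with BsaI/T4 ligase ran for 1 h at 37 °C, before PCR amplification and sequencing on an Illumina NextSeq500. Binding signal is a hexamer's read frequency for a factor divided by its frequency for the tag-only sample.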
# [2] = target: T2, ELK1 (Homo sapiens, UniProt P19419 1-428)
# T2 sequence: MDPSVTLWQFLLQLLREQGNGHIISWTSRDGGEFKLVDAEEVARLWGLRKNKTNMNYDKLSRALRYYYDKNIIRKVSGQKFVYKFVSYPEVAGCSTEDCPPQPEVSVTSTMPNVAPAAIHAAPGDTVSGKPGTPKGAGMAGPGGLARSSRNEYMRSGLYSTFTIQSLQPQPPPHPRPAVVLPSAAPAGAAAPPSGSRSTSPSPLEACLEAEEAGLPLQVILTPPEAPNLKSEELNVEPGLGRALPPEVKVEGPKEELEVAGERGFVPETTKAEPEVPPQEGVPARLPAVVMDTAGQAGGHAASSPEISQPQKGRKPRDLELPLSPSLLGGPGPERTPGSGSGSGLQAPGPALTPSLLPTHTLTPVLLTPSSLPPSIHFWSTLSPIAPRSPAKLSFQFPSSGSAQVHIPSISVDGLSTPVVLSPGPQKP
# In short: as §1
# [3] = target: T3, GABPA (Homo sapiens, UniProt Q06546 1-454)
# T3 sequence: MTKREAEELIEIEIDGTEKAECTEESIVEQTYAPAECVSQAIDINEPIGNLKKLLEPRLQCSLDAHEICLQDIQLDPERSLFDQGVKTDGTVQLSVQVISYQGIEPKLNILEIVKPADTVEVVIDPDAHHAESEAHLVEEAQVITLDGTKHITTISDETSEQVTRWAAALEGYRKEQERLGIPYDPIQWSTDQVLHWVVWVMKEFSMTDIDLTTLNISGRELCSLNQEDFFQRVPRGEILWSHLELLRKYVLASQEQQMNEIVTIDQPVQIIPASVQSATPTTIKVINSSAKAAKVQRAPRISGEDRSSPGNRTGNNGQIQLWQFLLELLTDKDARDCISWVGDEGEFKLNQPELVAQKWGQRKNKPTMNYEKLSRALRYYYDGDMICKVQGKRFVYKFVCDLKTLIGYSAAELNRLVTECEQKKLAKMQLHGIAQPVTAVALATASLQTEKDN
# In short: as §1
# [4] = target: T4, ERG (Homo sapiens, UniProt P11308 1-479)
# T4 sequence: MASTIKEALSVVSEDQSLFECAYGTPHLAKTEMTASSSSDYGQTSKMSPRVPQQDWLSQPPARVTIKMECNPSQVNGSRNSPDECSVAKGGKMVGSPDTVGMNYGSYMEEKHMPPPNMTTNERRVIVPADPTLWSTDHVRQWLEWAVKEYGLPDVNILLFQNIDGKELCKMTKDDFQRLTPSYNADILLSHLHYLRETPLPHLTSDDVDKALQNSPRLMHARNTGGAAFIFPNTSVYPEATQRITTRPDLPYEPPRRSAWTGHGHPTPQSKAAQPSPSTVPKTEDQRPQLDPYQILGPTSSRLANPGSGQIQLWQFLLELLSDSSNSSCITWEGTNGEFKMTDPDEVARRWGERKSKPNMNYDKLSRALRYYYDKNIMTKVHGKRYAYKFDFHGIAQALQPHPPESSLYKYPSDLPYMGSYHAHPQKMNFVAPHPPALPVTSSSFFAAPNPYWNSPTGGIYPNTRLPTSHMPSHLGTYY
# In short: as §1
# [5] = target: ELF1 (Homo sapiens, UniProt P32519 1-619)
# ELF1, sequence (P32519 whole entry): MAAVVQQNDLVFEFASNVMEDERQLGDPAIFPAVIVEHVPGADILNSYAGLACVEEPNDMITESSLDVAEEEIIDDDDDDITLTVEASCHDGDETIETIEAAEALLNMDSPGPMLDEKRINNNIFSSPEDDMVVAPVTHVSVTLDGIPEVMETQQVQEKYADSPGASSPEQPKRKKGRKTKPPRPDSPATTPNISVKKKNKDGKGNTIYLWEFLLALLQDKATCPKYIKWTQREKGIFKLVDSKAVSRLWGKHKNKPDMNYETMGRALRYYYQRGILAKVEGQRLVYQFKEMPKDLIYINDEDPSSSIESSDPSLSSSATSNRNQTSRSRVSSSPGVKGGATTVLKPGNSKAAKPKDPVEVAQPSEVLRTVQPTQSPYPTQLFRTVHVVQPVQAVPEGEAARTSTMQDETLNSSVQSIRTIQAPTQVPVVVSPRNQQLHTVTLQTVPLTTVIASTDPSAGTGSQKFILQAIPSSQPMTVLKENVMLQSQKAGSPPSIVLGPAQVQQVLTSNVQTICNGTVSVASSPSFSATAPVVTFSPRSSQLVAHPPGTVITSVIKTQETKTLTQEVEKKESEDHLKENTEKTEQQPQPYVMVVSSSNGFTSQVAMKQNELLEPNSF
# In short: as §1
# [6] = target: T5, EHF (Homo sapiens, UniProt Q9NZC4 1-300)
# T5 sequence: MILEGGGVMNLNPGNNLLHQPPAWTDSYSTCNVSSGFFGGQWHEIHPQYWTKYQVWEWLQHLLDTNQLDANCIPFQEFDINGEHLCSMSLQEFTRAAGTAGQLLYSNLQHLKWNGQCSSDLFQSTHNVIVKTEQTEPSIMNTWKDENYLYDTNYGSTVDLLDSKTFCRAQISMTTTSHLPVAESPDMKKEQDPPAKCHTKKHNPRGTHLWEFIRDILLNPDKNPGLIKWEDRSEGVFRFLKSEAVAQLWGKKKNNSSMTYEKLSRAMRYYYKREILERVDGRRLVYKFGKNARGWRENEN
# In short: as §1
# [7] = target: SPI1 (Homo sapiens, UniProt P17947 1-270)
# In short: as §1
# [8] = target: SPIB (Homo sapiens, UniProt Q01892 1-262)
# SPIB, sequence (Q01892 whole entry): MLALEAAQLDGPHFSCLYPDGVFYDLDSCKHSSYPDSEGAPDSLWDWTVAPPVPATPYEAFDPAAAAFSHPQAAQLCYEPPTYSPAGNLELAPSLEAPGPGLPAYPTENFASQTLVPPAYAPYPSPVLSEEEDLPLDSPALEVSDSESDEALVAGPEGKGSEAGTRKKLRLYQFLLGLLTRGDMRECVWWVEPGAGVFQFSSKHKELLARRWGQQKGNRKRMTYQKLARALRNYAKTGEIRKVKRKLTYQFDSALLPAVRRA
# In short: as §1
# [9] = target: T6, ELK3 (Homo sapiens, UniProt P41970 1-407)
# T6 sequence: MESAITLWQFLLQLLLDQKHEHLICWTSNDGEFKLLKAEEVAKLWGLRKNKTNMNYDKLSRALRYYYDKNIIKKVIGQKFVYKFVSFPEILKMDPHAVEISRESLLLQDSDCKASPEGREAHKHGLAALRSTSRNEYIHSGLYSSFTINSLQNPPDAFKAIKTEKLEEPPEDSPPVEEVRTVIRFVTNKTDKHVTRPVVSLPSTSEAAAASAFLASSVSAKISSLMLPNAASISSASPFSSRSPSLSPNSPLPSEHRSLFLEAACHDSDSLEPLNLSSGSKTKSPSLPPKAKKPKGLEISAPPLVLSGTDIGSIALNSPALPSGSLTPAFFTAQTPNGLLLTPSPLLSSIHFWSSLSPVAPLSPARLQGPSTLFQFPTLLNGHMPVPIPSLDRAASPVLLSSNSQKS
# In short: as §1
sequence,measurement,setting,value
AAGTCT,binding signal,[1],"1.28 fold enrichment (6-mer frequency, TF over GST control)"
same,binding signal,[2],"1.18 fold enrichment (6-mer frequency, TF over GST control)"
same,binding signal,[3],"1.07 fold enrichment (6-mer frequency, TF over GST control)"
same,binding signal,[4],"1.12 fold enrichment (6-mer frequency, TF over GST control)"
same,binding signal,[5],"1.14 fold enrichment (6-mer frequency, TF over GST control)"
same,binding signal,[6],"1.13 fold enrichment (6-mer frequency, TF over GST control)"
same,binding signal,[7],"1.27 fold enrichment (6-mer frequency, TF over GST control)"
same,binding signal,[8],"1.29 fold enrichment (6-mer frequency, TF over GST control)"
same,binding signal,[9],"1.18 fold enrichment (6-mer frequency, TF over GST control)"
